# Source: PubChem BioAssay
# Rows were chosen to be rich in hits. Some 19% of all compounds tested hit in one or more screens of this group.
# DT40 TDP1 CPT: DT40-hTDP1 cell growth loss with CPT. chicken DT40 Tdp1-/-;hTDP1 cells + 20 nM CPT, ATP luminescence, 48 h. Potency, µM (series often up to 46.2 µM), for inactives: top-dose activity change, negative = growth inhibition, usual class: inhibitors. 420,000 tested, 12% active; also: potency is read from the fitted curve at half-maximal effect; nearly all actives have a fitted effect of over 55% in size
#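 Chicken DT40 Tdp1-/- cells stably complemented with human TDP1 were seeded at 400 cells/well in medium containing 20 nM camptothecin, exposed to pin-transferred compounds, and grown at 37 °C for at least 48 hr. Viability was read as ATP luminescence.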
# HT1080-NT tox: kills 2HG-producing HT-1080-NT fibrosarcoma cells | HT-1080-NT fibrosarcoma viability, CellTiter-Glo ATP luminescence, 48 h | Potency, µM (series often up to 46.1 µM), for the others: at the top dose activity, negative = less viability, most hits filed as cytotoxic | AID 686970 | 360,000 tested, 1.6% active;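 also: NT is the 2HG producing partner of a matched IDH1 knockdown line; potency is read from the fitted curve at half-maximal effect; 0% = DMSO-treated cells and -100% = media-only wells without cells; nearly all actives have a fitted effect of over 55% in size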
#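 Viability of the 2HG-overproducing fibrosarcoma line after 48 hours of compound exposure at 37 degrees C was determined by luminescence with CellTiter-Glo, and concentration-effect curves were then fitted and categorized.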
# TDP1 cell noCPT: qHTS for Inhibitors of human tyrosyl-DNA phosphodiesterase 1 (TDP1): qHTS in cells in absence of CPT; DT40 Tdp1-/- hTDP1 cells, no CPT, ATP luminescence, 48 h; Potency, µM (top dose mostly 46.2 µM), inactives show at the top dose activity change, negative = growth inhibition, actives largely listed as inhibitors; 420,000 tested, 15% active; also: potency is read from the fitted curve at half-maximal effect; nearly all actives have a fitted effect of over 55% in size
#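 Stably hTDP1-transfected Tdp1-null chicken DT40 cells were treated with library compounds minus camptothecin and grown for at least 48 hr at 37 °C, after which cellular ATP was quantified by luminescence.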
# IL1B secr inh: blocks inflammasome-driven IL-1 beta release; THP-1 LPS/ATP IL-1B secretion, AlphaLISA, 16 h; stronger effect = lower value; activity change, % at 57.5 µM; 360,000 tested, 4.7% active; in the data active = activity change below about -50%; inconclusive = mostly about -30% to -49%
#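 THP-1 cells pretreated 1 hr with compounds (up to 57.5 uM final), then stimulated with LPS (250 ng/mL final) plus ATP (1.25 mM final); secreted IL-1B measured by AlphaLISA after 16 hr, decreased signal indicating inhibition.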
# HT1080 IDH1KD tx: toxicity to HT-1080 IDH1 knockdown cells (counter line); HT-1080 IDH1 knockdown viability, ATP luminescence, 48 h; Potency, µM (series often up to 46.1 µM), inactives show at the top dose activity, negative = toxicity, most hits filed as cytotoxic; 360,000 tested, 2% active;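 also: potency is read from the fitted curve at half-maximal effect; 0% = DMSO wells and -100% = cell-free medium wells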
#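 Assay cells: HT-1080 with IDH1 knockdown, 750 per well, RPMI/5% FBS. Exposure: 48 h at 37 °C following 2 h pre-incubation. Read: CellTiter-Glo luminescence; fitted concentration-response, curve class assigned.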
# * = called active by the depositor; ? = inconclusive; nt = not tested or not shown. Unless noted, calls follow the shape of the dose curve; as a rule, active = well fitted curve in the direction sought with a large enough effect; inconclusive = small, poorly fitted or top-dose-only effect, or another doubt; inactive = no such curve, though single readings can be large; an effect the other way counts as inactive or inconclusive. Unless noted, % is scaled to controls: 0 for no effect and ±100 for the full control effect.
SMILES,DT40 TDP1 CPT,HT1080-NT tox,TDP1 cell noCPT,IL1B secr inh,HT1080 IDH1KD tx
Cc1nn(CC(=O)NC(=O)NC2CCCC(C)C2C)c(=O)c(C#N)c1C (stereo not drawn),-26%,1%,-15%,-11,-3%
CCc1cccc(C)c1NC(=O)CSc1nnc(CCCOc2ccc(Cl)cc2Cl)n1C,23µM*,-22%,15µM*,6,?
O=C(CN1CCN(C2CCCCC2)CC1)NCCC1=CCCCC1,?,0%,-21%,2,7%
CCOC(=O)c1c(NC(=O)CCS(=O)(=O)c2ccccc2)sc2c1CCN(C(C)C)C2,4.1µM*,10%,4.1µM*,-80*,11%
CC1CC(C)CN(c2ncc3c(n2)CC(c2ccccc2)CC3=O)C1 (stereo not drawn),12µM*,1%,10µM*,-3,-3%
CC(=O)C1=CCC(c2cccc(Cl)c2)N(S(=O)(=O)c2ccc(C)cc2)C1 (stereo not drawn),15µM*,?,10µM*,-85*,15µM*
Cc1csc(NC(=O)c2nc(-c3ccccc3)n(-c3ccccc3)n2)n1,?,4%,?,?,14%
COC1=CC(=O)c2nc(Cl)ccc2C1=O,0.58µM*,3.7µM*,1µM*,-111*,2.9µM*
CCc1cccc(NC(=O)CSc2ncc3c(n2)-c2ccc(Cl)cc2N(Cc2ccccc2)S3(=O)=O)c1,18µM*,nt,16µM*,nt,nt
Clc1ccc(C(Cn2ccnc2)OCc2c(Cl)cccc2Cl)c(Cl)c1 (stereo not drawn),?,16µM*,?,0,?
O=C(Nc1ccc(S(=O)(=O)NC2=NCCCCC2)cc1)c1ccco1,-4%,4%,5%,3,2%
Cc1cc(C(=O)N/N=C/c2cc(Br)cc(Br)c2OC(=O)c2cccc(F)c2)n[nH]1,5.8µM*,-5%,5.8µM*,78,-18%
COc1cc2[nH]c(C(=O)N(C)Cc3ccccc3)cc2c(OC)c1OC,-10%,-3%,-29%,-14,9%
CCC(C)S(=O)(=O)c1oc(-c2ccc(F)cc2)nc1S(=O)(=O)c1ccc(F)cc1 (stereo not drawn),0.58µM*,nt,1µM*,nt,nt
O=C(NCCCN1CCOCC1)c1ccc(Sc2cccc(Cl)c2)c([N+](=O)[O-])c1,?,-8%,21µM*,?,-5%
O=[N+]([O-])c1cc([N+](=O)[O-])c(Oc2ccc(F)cc2)cc1NN1CCCCC1,-14%,-8%,-8%,29,2%
CN(C(=O)COC(=O)c1ccc([N+](=O)[O-])cc1)c1ccccc1,5%,11%,-25%,-11,18%
CC(C)(C)c1ccc(S(=O)(=O)Nc2ccc(Cc3ccncc3)cc2)cc1,?,-7%,16µM*,?,?
CCCNC(=O)C1(C)CCN(Cc2ccc(C(=O)OCC)cc2)C1 (stereo not drawn),?,5%,16µM*,41,2%
O=C(NCC1CCCO1)c1cc2c(=O)[nH]c3ccccc3c2s1 (stereo not drawn),-1%,6%,-29%,-6,4%
CCOc1cccc(-c2nnc3sc(C4CCCCC4)nn23)c1,?,-2%,?,?,-7%
CCOc1ccc2ncc(S(=O)(=O)c3ccc(C)cc3)c(N3CCC4(CC3)OCCO4)c2c1,?,-9%,23µM*,0,-5%
O=C(/C=C1\OCc2ccccc21)c1ccccc1,?,0%,?,9,0%
COc1ccc(OC)c(C2=Nn3c(nnc3-c3cc(OC)c(OC)c(OC)c3)SC2)c1,21µM*,?,16µM*,0,?
COc1ccc(/C=C2\SC(=O)N(CCNC(=O)CCS(=O)(=O)c3ccc(C)cc3)C2=O)cc1,13µM*,-3%,21µM*,-12,-7%
Cc1ccc(CNC(=O)c2cc(S(=O)(=O)N3CCCCC3)cn2C)cc1,?,nt,21µM*,nt,nt
CC(CNC(=O)c1ccc(Cn2c(=O)c3cccn3c3cccnc32)cc1)c1ccccc1 (stereo not drawn),-29%,nt,?,nt,nt
